Test results from PubChem BioAssay (NCATS).
Where “and” joins values, the source holds several entries; their conditions need not be identical. Equal entries are not always repeated. Results filed as inconclusive are left out. Calls of active or inactive are those of the source. Unless noted, calls follow the shape of the dose curve; as a rule, active = well fitted curve in the direction sought with a large enough effect; inconclusive = small, poorly fitted or top-dose-only effect, or another doubt; inactive = no such curve, though single readings can be large; an effect the other way counts as inactive or inconclusive.

Experiments:
[1] = AP1 Signaling Pathway (AID 357; active = well fitted curve in either direction with a large enough effect, not every such curve was filed as active;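 also: ME-180 reporter cells stimulated with EGF at its EC50 level; % is scaled to controls: 0 for no effect and ±100 for the full control effect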); conditions: ME-180 AP-1-bla reporter, EGF-induced, beta-lactamase ratio, 5 h
Method in brief: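 AP-1-bla ME-180 cells, Opti-MEM + 0.5% dialyzed FBS, plated overnight 37 °C. Cpd titration + EC50 EGF, 5 h 37 °C. CCF4 2.5 h RT; ex 405, em 460/530 ratio → %activity, AC50.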

[2] = biological target: Cytochrome P450 1A2 (Homo sapiens) (UniProt P05177); test: p450-cyp1a2 (AID 410; calls by dose curve;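 also: -100% = full effect of reference inhibitor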); conditions: recombinant CYP1A2, luciferin-ME demethylation, luminescence; series mostly up to 57 µM
Method in brief: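 Human CYP1A2 (20nM) demethylated Luciferin-ME at its Km (100uM) in 100mM KPO4. After 10 min compound preincubation, NADPH regeneration ran the reaction 60 min at room temperature. Luciferin was read by luminescence, normalized to 57 uM furafylline.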

[3] = NFAT Signaling Pathway (AID 444; active = well fitted curve in either direction with a large enough effect, not every such curve was filed as active;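 also: carbachol stimulus at about its EC50 of 1 µM final; % is scaled to controls: 0 for no effect and ±100 for the full control effect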); conditions: Jurkat NFAT-bla M1, carbachol, beta-lactamase ratio, 5 h
Method in brief: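 Jurkat cells with NFAT-driven β-lactamase reporter and co-expressed M1 receptor, stimulated with carbachol (final 1 uM, ~EC50), compound titration, 5 h at 37 °C. CCF4 loaded 1 h at RT; 460/530 nm ratio gave %activity and AC50.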

[4] = Stat Signaling Pathway (AID 446; active = well fitted curve in either direction with a large enough effect, not every such curve was filed as active;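 also: ME-180 cervical cancer cells given 40 pM IL-6 alongside compound; SIE-controlled beta-lactamase reporter measured as 460/530 nm FRET emission ratio; % is scaled to controls: 0 for no effect and ±100 for the full control effect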); conditions: ME-180 SIE beta-lactamase reporter, IL-6 stimulated, 5 h
Method in brief: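 ME-180 SIE-bla cells; overnight plating; cpd + IL-6 40 pM, 5 h, 37 C; LiveBLAzer 2.5 h RT; 460/530 nm emission ratio. Normalized to 300 pM IL-6 and 125 nM JAK inhibitor controls.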

[5] = biological target: Glucocorticoid receptor (Homo sapiens) (UniProt P04150); test: GR-GFP Redistribution (AID 450;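 active = compounds whose dose series gives a full or clear partial fitted curve of increased nuclear translocation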; also: potency is read from the fitted curve at half-maximal effect); conditions: U2OS GR-GFP nuclear translocation, laser cytometry, 2 h
[6] = biological target: Glucocorticoid receptor (Homo sapiens) (UniProt P04150); test: GR-EFC Redistribution (AID 451; calls by dose curve; also: potency is read from the fitted curve at half-maximal effect); conditions: CHO-K1 GR-EFC translocation, beta-gal luminescence, 2 h
Method in brief: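 CHO-K1 cells expressing nuclear EA and GR-ED fragments of b-gal; compounds titrated up to 46 uM final, 2 h at 37 C. GR nuclear translocation read as complemented b-gal luminescence after 1 h RT detection.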

[7] = biological target: Mitogen-activated protein kinase 10 (Mus musculus) (UniProt Q61831); test: JNK3 AlphaScreen Assay (AID 530; active = well fitted curve in either direction with a large enough effect, not every such curve was filed as active;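 also: kinase came from lysate of stimulated human HepG2 cells; signal reports phosphorylation of biotinylated GST-cJun 1-79 at Ser73 with 10 µM ATP; % is scaled to controls: 0 for no effect and ±100 for the full control effect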); conditions: JNK3 lysate, c-Jun phosphorylation; series mostly up to 57.1 µM
Method in brief: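 qHTS format: compounds tested as titrations against IL-1beta/TNF-alpha-activated HepG2 lysate JNK3 with biotin-GST-cJun substrate and 10 uM ATP at room temperature. Loss of anti-phospho-cJun AlphaScreen signal indicates inhibition.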

[8] = biological target: 3',5'-cyclic-AMP phosphodiesterase 4B (Homo sapiens) (UniProt Q07343); test: qHTS Assay for Inhibitors of PDE-IV (AID 607; active = well fitted activation curve with a large enough effect in the main read-out, with a control signal flat, not every such curve was filed as active; also: % of control where 0% means no effect); conditions: HEK293 ACTOne CNG channel cells, membrane potential fluorescence; series mostly up to 22.9 µM
Method in brief: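 ACTOne HEK293 cells carry a modified cAMP-gated CNG channel and express endogenous PDE4; plated 1000 cells/well, compounds up to 22.9 uM final. Membrane-potential dye fluorescence (ex 535/em 590) was read; parental cells received 10 uM forskolin + 100 uM RO 20-1724.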

[9] = qHTS Assay for Lipid Storage Modulators (AID 1519; calls by dose curve); conditions: Drosophila S3 cells, BODIPY lipid droplet/cell ratio, laser cytometry, cells loaded with oleic acid; for activity change, negative = inhibition: at 25.7 µM (top of the series)
Method in brief: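 Cells seeded at 5,000 per well were treated with compounds over a concentration series and loaded with oleic acid (400 uM, as added). Lipid droplet fluorescence (488 nm excitation, 500-530 nm channel) was read by laser-scanning cytometry and normalized to 20 uM Triacsin C.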

[10] = biological target: ATP-dependent 6-phosphofructokinase (Trypanosoma brucei brucei) (UniProt O15648); test: qHTS Assay to Find Inhibitors of T. brucei phosphofructokinase: hit validation (AID 492961); conditions: T. brucei PFK, ADP-Glo luminescence; series mostly up to 24.3 µM
Method in brief: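 Inhibition of parasite PFK is measured as reduced ADP formation, quantified via luciferase after ATP depletion. Assay used 0.1 mM ATP, 0.5 mM F6P, 1.25 nM enzyme, 45 min incubation.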

[11] = biological target: Ubiquitin carboxyl-terminal hydrolase 1 (Homo sapiens) (UniProt O94782); test: Inhibitors of USP1/UAF1: Pilot qHTS (AID 504865); conditions: purified USP1/UAF1, Ub-rhodamine cleavage fluorescence; series mostly up to 54.9 µM;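 also: rhodamine fluorescence freed from ubiquitin-rhodamine substrate followed over time; top concentration of the series differs between compounds; % is scaled to controls: 0 for no effect and ±100 for the full control effect; nearly all actives have a fitted effect of over 35% in size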
Method in brief: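 USP1/UAF1 complex at 1 nM preincubated 15 min at room temperature with compound, then Ub-Rho substrate added at 150 nM final. Fluorescence (480/540 nm) read kinetically in 50 mM HEPES pH 7.8, 0.5 mM EDTA, 1 mM TCEP, 0.1 mg/ml BSA, 0.01% Tween-20.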

[12] = qHTS profiling for inhibitors of Plasmodium falciparum proliferation (AID 504749); also: nearly all actives have a fitted effect of over 60% in size; also: potency is read from the fitted curve at half-maximal effect;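 as to activity, negative = inhibition: 0% = DMSO vehicle and full inhibition = artemisinin control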; conditions: P. falciparum in erythrocytes, SYBR Green DNA, 72 h
Method in brief: (§1)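 Readout was DNA-dye fluorescence from lysed cultures, ex 485/em 535 nm. Parasitized red cells had grown 72 h with compound; data scaled between 0.29 uM artemisinin and DMSO wells and corrected using vehicle-only plates.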

AS120 = test: as above; conditions: P. falciparum in erythrocytes, SYBR Green DNA, 72 h; series mostly up to 28.7 µM
Method in brief: as §1

CP238 = test: as above; conditions: P. falciparum in erythrocytes, SYBR Green DNA, 72 h; series mostly up to 12.8 µM
Method in brief: as §1

CP250 = test: as above; conditions: P. falciparum in erythrocytes, SYBR Green DNA, 72 h; series mostly up to 12.8 µM
Method in brief: as §1

CP262 = test: as above; conditions: P. falciparum in erythrocytes, SYBR Green DNA, 72 h; series mostly up to 12.8 µM
Method in brief: as §1

CP265 = test: as above; conditions: P. falciparum in erythrocytes, SYBR Green DNA, 72 h; series mostly up to 12.8 µM
Method in brief: as §1

FAB9 = test: as above; conditions: P. falciparum in erythrocytes, SYBR Green DNA, 72 h; series mostly up to 12.8 µM
Method in brief: as §1

JCK = test: as above; conditions: P. falciparum in erythrocytes, SYBR Green DNA, 72 h; series mostly up to 12.8 µM
Method in brief: as §1

PC49 = test: as above; conditions: P. falciparum in erythrocytes, SYBR Green DNA, 72 h; series mostly up to 12.8 µM
Method in brief: as §1

[13] = measured here: cell count channel max response
[14] = measured here: lipid channel max response

Sequence of Ubiquitin carboxyl-terminal hydrolase 1 (Homo sapiens) (O94782 whole entry, looked up): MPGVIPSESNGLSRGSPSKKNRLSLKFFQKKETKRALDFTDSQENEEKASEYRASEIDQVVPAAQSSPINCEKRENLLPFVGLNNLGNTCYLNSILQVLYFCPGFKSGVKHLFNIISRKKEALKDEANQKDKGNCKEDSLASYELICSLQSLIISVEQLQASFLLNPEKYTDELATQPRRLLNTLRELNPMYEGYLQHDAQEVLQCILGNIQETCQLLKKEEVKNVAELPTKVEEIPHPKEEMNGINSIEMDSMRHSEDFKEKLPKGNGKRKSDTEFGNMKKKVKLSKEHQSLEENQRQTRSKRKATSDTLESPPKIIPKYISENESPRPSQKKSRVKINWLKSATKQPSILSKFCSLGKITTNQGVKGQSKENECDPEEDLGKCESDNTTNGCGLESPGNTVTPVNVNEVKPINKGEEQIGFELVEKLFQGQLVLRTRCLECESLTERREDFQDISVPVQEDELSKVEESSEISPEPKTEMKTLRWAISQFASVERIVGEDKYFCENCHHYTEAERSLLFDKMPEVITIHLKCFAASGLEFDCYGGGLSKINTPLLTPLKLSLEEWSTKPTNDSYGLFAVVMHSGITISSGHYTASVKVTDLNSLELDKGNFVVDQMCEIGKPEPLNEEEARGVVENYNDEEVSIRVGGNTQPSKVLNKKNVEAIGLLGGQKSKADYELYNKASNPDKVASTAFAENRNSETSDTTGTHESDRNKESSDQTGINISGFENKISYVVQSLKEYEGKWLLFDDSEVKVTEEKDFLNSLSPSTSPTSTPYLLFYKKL
Sequence of Cytochrome P450 1A2 (Homo sapiens) (P05177 whole entry, looked up): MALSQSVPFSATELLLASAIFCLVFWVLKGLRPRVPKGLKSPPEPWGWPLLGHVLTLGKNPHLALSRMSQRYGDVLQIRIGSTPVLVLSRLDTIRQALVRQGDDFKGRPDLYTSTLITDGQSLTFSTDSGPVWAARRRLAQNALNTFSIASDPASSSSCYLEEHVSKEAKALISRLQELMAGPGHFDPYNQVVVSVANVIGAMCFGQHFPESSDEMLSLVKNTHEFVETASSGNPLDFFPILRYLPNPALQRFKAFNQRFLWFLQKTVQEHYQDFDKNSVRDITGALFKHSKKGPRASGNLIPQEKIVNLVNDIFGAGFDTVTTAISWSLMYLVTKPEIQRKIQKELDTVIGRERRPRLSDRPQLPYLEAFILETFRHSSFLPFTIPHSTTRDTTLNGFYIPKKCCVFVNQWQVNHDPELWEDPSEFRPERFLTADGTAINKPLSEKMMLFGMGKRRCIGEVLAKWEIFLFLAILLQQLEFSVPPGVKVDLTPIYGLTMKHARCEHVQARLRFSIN
Sequence of Glucocorticoid receptor (Homo sapiens) (P04150 whole entry, looked up, the tested form may be a part): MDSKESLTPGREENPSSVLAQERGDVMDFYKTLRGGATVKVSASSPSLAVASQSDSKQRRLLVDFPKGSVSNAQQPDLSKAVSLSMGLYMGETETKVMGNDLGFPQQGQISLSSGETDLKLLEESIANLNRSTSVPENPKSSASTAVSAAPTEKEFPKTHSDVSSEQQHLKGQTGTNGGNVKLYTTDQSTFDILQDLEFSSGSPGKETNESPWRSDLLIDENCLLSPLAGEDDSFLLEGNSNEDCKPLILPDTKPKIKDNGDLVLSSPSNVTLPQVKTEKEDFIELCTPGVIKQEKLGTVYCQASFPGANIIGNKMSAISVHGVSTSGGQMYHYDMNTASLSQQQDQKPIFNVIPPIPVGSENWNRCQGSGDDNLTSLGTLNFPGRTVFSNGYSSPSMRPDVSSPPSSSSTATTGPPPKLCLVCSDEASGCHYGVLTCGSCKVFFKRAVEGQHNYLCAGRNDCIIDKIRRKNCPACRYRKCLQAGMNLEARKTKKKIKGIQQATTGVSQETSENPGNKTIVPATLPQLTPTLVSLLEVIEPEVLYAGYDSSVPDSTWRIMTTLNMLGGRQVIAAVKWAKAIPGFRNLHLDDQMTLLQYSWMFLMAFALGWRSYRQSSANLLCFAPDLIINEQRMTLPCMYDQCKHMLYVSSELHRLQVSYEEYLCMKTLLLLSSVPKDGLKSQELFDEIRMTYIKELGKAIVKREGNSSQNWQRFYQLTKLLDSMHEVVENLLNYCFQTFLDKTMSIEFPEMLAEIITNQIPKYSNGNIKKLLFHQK
Sequence of 3',5'-cyclic-AMP phosphodiesterase 4B (Homo sapiens) (Q07343 whole entry, looked up): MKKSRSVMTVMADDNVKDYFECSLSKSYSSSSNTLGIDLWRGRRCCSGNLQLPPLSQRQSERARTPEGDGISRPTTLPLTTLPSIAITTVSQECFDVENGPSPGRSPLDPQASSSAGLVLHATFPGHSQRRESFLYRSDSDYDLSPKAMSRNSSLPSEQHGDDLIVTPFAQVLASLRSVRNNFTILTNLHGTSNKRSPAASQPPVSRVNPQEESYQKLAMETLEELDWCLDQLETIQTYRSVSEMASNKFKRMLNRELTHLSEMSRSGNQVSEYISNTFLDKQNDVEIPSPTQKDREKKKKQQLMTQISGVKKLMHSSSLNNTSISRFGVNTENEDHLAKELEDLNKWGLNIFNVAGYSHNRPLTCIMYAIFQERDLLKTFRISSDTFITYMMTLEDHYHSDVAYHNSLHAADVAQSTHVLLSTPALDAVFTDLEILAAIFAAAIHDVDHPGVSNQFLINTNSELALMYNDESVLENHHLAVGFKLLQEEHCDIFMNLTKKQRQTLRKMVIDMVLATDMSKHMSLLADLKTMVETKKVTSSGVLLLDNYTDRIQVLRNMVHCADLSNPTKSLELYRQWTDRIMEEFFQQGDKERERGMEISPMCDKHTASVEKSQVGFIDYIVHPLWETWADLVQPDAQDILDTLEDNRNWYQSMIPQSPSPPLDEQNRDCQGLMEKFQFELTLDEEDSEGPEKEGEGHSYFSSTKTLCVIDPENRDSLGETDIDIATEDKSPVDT
Sequence of ATP-dependent 6-phosphofructokinase (Trypanosoma brucei brucei) (O15648 whole entry, looked up): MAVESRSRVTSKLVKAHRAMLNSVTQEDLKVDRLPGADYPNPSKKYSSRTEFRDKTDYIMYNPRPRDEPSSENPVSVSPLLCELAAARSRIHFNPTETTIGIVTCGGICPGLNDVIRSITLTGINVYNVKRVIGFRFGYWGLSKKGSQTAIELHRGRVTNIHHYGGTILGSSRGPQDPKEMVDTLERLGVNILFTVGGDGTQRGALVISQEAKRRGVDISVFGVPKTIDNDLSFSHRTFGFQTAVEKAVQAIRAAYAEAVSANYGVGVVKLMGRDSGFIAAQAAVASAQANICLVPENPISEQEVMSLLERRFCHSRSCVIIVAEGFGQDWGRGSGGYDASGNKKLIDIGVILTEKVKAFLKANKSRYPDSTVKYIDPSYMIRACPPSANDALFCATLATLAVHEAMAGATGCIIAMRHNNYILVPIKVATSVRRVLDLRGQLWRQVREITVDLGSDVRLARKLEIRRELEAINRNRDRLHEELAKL

C[C@@H](CCc1ccccc1)NC[C@H](O)c1ccc(O)c(C(N)=O)c1
active: Potency ([12]; parasite line B) 10 µM
inactive: activity change, negative = inhibition ([1]; at 17.2 µM (top of the series)) 10.2% | activity change, negative = inhibition ([1]; at 38 µM (top of the series)) 8.69% | Potency [2] | activity change, negative = inhibition ([3]; at 17.2 µM (top of the series)) -19.2% | activity change, negative = inhibition ([3]; at 38 µM (top of the series)) -1.34% | activity, negative = inhibition ([4]; at 17.2 µM (top of the series)) -0.55% | activity, negative = inhibition ([4]; at 38 µM (top of the series)) 4.03% | Potency [5] > 46 µM and > 20.6 µM | Potency [6] > 46 µM and > 20.6 µM | Potency [7] | Potency [8] | activity change, negative = inhibition [9] -1.75% | outcome [10] | Potency [11] | Potency (AS120) | Potency (CP238) | Potency (CP250) | Potency (CP262) | Potency (CP265) | Potency (FAB9) | Potency (JCK) | Potency (PC49)
-10.3%: max response [9, 13]
-13.3%: max response [9, 14]

NC(=O)c1cc[n+](CC2=C(C(=O)O)N3C(=O)[C@@H](NC(=O)[C@H](c4ccccc4)S(=O)(=O)[O-])[C@@H]3SC2)cc1
-10.2%: max response [9, 13]
inactive: activity change, negative = inhibition ([1]; at 17.2 µM (top of the series)) 2.93% | activity change, negative = inhibition ([1]; at 38 µM (top of the series)) -7.21% | Potency [2] | activity change, negative = inhibition ([3]; at 17.2 µM (top of the series)) 5.18% | activity change, negative = inhibition ([3]; at 38 µM (top of the series)) 3.09% | activity, negative = inhibition ([4]; at 17.2 µM (top of the series)) 0.394% | activity, negative = inhibition ([4]; at 38 µM (top of the series)) 0.148% | Potency [7] | Potency [8] | activity change, negative = inhibition [9] -1.52% | outcome [10] | Potency [11] | Potency (CP262)
-11.3%: max response [9, 14]
active: Potency ([12]; parasite line A) 3.55 µM | Potency ([12]; parasite line B) 3.55 µM | Potency (AS120) 3.16 µM | Potency (CP238) 3.55 µM | Potency (CP250) 3.98 µM | Potency (CP265) 1.41 µM | Potency (FAB9) 3.16 µM | Potency (JCK) 4.47 µM | Potency (PC49) 3.16 µM

C[C@@]12CCC(=O)C=C1CC[C@H]1[C@H]3CC[C@](O)(C(=O)CO)[C@]3(C)CC(=O)[C@@H]12
-3.69%: max response [9, 14]
-0.115%: max response [9, 13]
inactive: activity change, negative = inhibition ([1]; at 17.2 µM (top of the series)) 11.7% | activity change, negative = inhibition ([1]; at 38 µM (top of the series)) -1.21% | Potency [2] | activity change, negative = inhibition ([3]; at 17.2 µM (top of the series)) -13.1% | activity change, negative = inhibition ([3]; at 38 µM (top of the series)) -9.72% | activity, negative = inhibition ([4]; at 17.2 µM (top of the series)) 8.63% | activity, negative = inhibition ([4]; at 38 µM (top of the series)) -7% | Potency [6] > 46 µM and > 20.6 µM | Potency [8] | activity change, negative = inhibition [9] -1.59% | Potency [11]
active: Potency [5] 431 nM
